Bioassay records: PubChem, several laboratories
Bead autofluor: counter-screen for toxin protease inhibitors: compound fluorescence. compound autofluorescence counterscreen, microsphere flow cytometry; stronger effect = higher value. fluorescence intensity (concentration not given with the values). 360,000 tested, 3.1% active; in the data active = fluorescence intensity above about 16000; inconclusive = no clear call, values can overlap the other calls
BoNT-F LC inh: BoNT/F light chain protease inhibitors, primary screen, biochemical, flow cytometry, MLPCN library | Botulinum neurotoxin type F light chain protease (Clostridium botulinum) | Multiplex microsphere protease cleavage assay | inhibition, % at 10 µM | 360,000 tested, 0.22% active; in the data active = inhibition above about 35%, passing the limit was not always enough; inconclusive = no clear call, values can overlap the other calls; also: plate controls were buffer without enzyme for full effect and enzyme alone for no effect
BoNT-A LC inh2: BoNT/A light chain protease inhibitors, primary screen, biochemical, flow cytometry, MLPCN library; 360,000 tested, 0.17% active; inhibition, % at 10 µM; multiplex microsphere protease substrate cleavage; Botulinum neurotoxin type A light chain protease (Clostridium botulinum A str. ATCC 3502); also: plate controls were buffer without enzyme for full effect and enzyme alone for no effect
Anthrax LF prot: Bacillus anthracis LF protease inhibitors, primary screen, biochemical, multiplex microsphere, MLPCN library; Lethal factor (Bacillus anthracis), P15917; multiplex microsphere protease cleavage assay; inhibition, % at 10 µM; 360,000 tested, 0.12% active; also: plate controls were buffer without enzyme for full effect and enzyme alone for no effect
MazEF act: activators of E. coli MazEF toxin-antitoxin RNase, primary screen, biochemical, fluorescence, uHTS | FAM/BHQ RNA-DNA oligo cleavage fluorescence, 5 h | activation, % at 20 µM | 350,000 tested, 0.32% active | AID 504720, 2011; in the data active = activation above about 50%
Numbers without * were called inactive; u = inconclusive; x = not tested or not shown; + = active, no number. This is a sample that favours compounds with a hit; in the whole collection about 3.7% have one here. Rule as the data show it, unless noted: active = inhibition above about 30%; inconclusive = no clear call, values can overlap the other calls; inactive = below that.

SMILES	Bead autofluor	BoNT-F LC inh	BoNT-A LC inh2	Anthrax LF prot	MazEF act
CC(NC(=O)CNC(=O)c1sc2ccccc2c1Cl)c1cccnc1 (stereo unspecified)	5407	2	-1	0	-1
CCOC(=O)c1cccnc1SCC(=O)Nc1ccc(C)cc1	3938	-5	0	0	-6
CC(C)(C)NC(=S)Nc1ccc(Br)cc1	22615*	2	-1	-1	10
C=CCn1c(SCc2c(F)cccc2Cl)nnc1-c1ccco1	16837*	0	0	-2	4
Cc1ccc(P(=O)(CSC(=N)N)c2ccc(C)cc2)cc1	2371	-7	0	-3	3
Cc1c(NC(=O)C(C)OC(=O)C(NC(=O)c2ccco2)C(C)C)c(=O)n(-c2ccccc2)n1C (stereo unspecified)	22112*	3	u	-2	7
CCCC(=O)c1c(O)[nH]c(=O)[nH]c1=O	22341*	-2	-1	2	-4
Cc1ccc(C(C(=O)NC2CCCC2)N2CCCCC2)cc1 (stereo unspecified)	5637	3	-1	-1	9
COc1ccc2c(c1)c(=O)oc1c(C)c(OC(C)C(=O)N[C@@H](Cc3c[nH]c4ccc(O)cc34)C(=O)O)ccc12 (stereo partly specified)	4053	-13	0	-6	-5
CCOC(=O)c1cccc(NC(=O)c2cc3sccc3n2C)c1	26158*	-12	u	-4	5
Cc1ccc(-c2nnc(Nc3ccccc3)c3ccccc23)cc1S(=O)(=O)NCC1CCCO1 (stereo unspecified)	21430*	3	3	-1	4
C#CCOCCOCCOCCNc1nc(N2CCN(C(=O)CCCCCCCCCCNC(=O)Cn3cc(C[C@@H](C)O)nn3)CC2)nc(N2CCN(C(=O)CCCCCCCCCCNC(=O)[C@@H](CCC(=O)O)n3cc(CCCCCN)nn3)CC2)n1	3682	-18	0	-12	63*
CC(=O)C1=C(O)C(=O)N(CCN(C)C)C1c1ccc(Cl)cc1 (stereo unspecified)	20540*	-4	-3	-2	4
COc1cc(OC)c(-c2cc(C(=O)O)ccc2OC)c(OC)c1	2188	-5	0	-1	+
Nc1c(C(=O)NCc2ccccc2)c2nc3ccccc3nc2n1CCCN1CCOCC1	2172	-3	12	3	-6
Cc1ccc(N2C(=O)C3C4C=CC(C4)C3C2=O)cc1 (stereo unspecified)	2848	-4	1	-2	5
Cc1c(NC(=S)SCc2ccccc2)c(=O)n(-c2ccccc2)n1C	3941	-4	0	2	-8
Cn1ccc(C(=O)Nc2cccnc2Cl)n1	5582	11	2	0	-1
COc1ccc(CCNC(=O)C2CCN(Cc3nc(-c4ccccc4C)oc3C)CC2)cc1OC	22311*	-4	-2	-7	4
Cc1ccc(C(=O)N/C(=C\c2cccs2)C(=O)NCC2CCCO2)cc1C (stereo unspecified)	2202	-1	0	0	0
CCCOc1ccc2c(=O)c(N3C(=O)c4ccccc4C3=O)c(C)oc2c1	20166*	-1	0	-4	-1
Cc1ccc(C(C(=O)NC2CCCC2)N(C(=O)c2csnn2)c2ccccc2)o1 (stereo unspecified)	3859	15	-2	-10	5
CCCCCc1c(C)nc(NCc2ccccc2)[nH]c1=O	20180*	10	u	-14	8
CCOC(=O)c1ccc(NC(=O)Cn2cccc2)cc1	22123*	0	2	-10	-9
COc1ccc(NC(=O)C2(C)Cc3c(-c4ccc5c(c4)OCO5)ccnc3O2)cc1OC (stereo unspecified)	2867	-5	-1	-9	x
SMILES	Bead autofluor	BoNT-F LC inh	BoNT-A LC inh2	Anthrax LF prot	MazEF act
COc1ccc(OC)c(/C=C2\SC(=S)N(Cc3cccnc3)C2=O)c1	3135	13	42*	21	-392
C[C@@H]1CNC(=O)c2c(C(=O)NCC(=O)OC(C)(C)C)ncn21	3903	-6	-1	0	6
CCn1c(COc2ccc(C)cc2)nnc1SCC(=O)Nc1cc(OC)ccc1OC	22615*	3	1	-5	4
O=C(CCCn1c(SCC(=O)NCC2CCCO2)nc2ccccc2c1=O)NCC1CCCO1 (stereo unspecified)	20974*	-4	-2	-1	3
Cc1cc([N+](=O)[O-])nn1Cn1nc([N+](=O)[O-])cc1C	3444	-1	-1	1	4
Cc1c(C(=O)OCC(=O)Nc2ccc(C(=O)N(C)C)cc2)oc2ccccc12	6503	-10	-3	1	-1
O=C1c2ccccc2C(=O)C1Cc1cccc2ccccc12	21890*	0	1	0	-7
